According to PubChem BioAssay AID1159580 (chemical genetic matrix, 2015):
Among all 5,500 compounds or so, about 2,000 (36%) were called active. Roughly 18% stayed inconclusive and do not appear here. No stated cut-off is given here; in the data, active means normalized growth mostly below about 0.91 (no sharp cut-off); inconclusive means no clear call, values can overlap the other calls; inactive means mostly above about 0.92. The list shows a part of the results.

Experiment: chemical genetic growth profiling, strain panel (AID 1159580);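 further: tested at 20 µM; growth read once vehicle control cultures reached saturation at 30 °C; 1 = growth at the plate median or of vehicle wells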
Conditions: growth OD

Measured: normalized growth

COc1cc2c(cc1OC)C1Cc3ccc(OC)c(OC)c3CN1CC2 (configuration not stated)
inactive: S. cerevisiae deletion strains, locus YJR066W, strain TOR1, stronger effect = lower value 0.912 | S. cerevisiae deletion strains, locus YKL009W, strain mrt4, stronger effect = lower value 0.988 | S. cerevisiae deletion strains, locus YKL068W, stronger effect = lower value 0.999 | S. cerevisiae deletion strains, locus YKL085W, strain MDH1 (second series), stronger effect = lower value 0.988 | S. cerevisiae deletion strains, locus YKL085W, strain MDH1, stronger effect = lower value 0.988 | S. cerevisiae deletion strains, locus YKL160W, strain elf1, stronger effect = lower value 1.01 | S. cerevisiae deletion strains, locus YKR001C, strain vps1, stronger effect = lower value 1.01 | S. cerevisiae deletion strains, locus YKR026C, strain gcn3, stronger effect = lower value 0.979 | S. cerevisiae deletion strains, locus YKR091W, strain srl3, stronger effect = lower value 0.98 | S. cerevisiae deletion strains, locus YLL001W, strain dnm1, stronger effect = lower value 0.99 | S. cerevisiae deletion strains, locus YLL026W, stronger effect = lower value 0.989 | S. cerevisiae deletion strains, locus YLL041C, strain sdh2, stronger effect = lower value 0.975 | S. cerevisiae deletion strains, locus YLR027C, strain aat2, stronger effect = lower value 0.969 | S. cerevisiae deletion strains, locus YLR039C, strain RIC1, stronger effect = lower value 0.979 | S. cerevisiae deletion strains, locus YLR058C, strain SHM2, stronger effect = lower value 1.01 | S. cerevisiae deletion strains, locus YLR102C, strain apc9, stronger effect = lower value 0.982 | S. cerevisiae deletion strains, locus YLR113W, strain HOG1, stronger effect = lower value 0.978 | S. cerevisiae deletion strains, locus YLR221C, strain rsa3, stronger effect = lower value 0.985 | S. cerevisiae deletion strains, locus YLR258W, strain gsy2, stronger effect = lower value 0.977 | S. cerevisiae deletion strains, locus YLR262C, strain YPT6 (second series), stronger effect = lower value 0.957 | S. cerevisiae deletion strains, locus YLR262C, strain YPT6, stronger effect = lower value 0.918 | S. cerevisiae deletion strains, locus YLR268W, strain sec22, stronger effect = lower value 0.962 | S. cerevisiae deletion strains, locus YLR320W, strain mms22, stronger effect = lower value 0.982 | S. cerevisiae deletion strains, locus YLR330W, strain CHS5, stronger effect = lower value 1.01 | S. cerevisiae deletion strains, locus YLR342W, strain FKS1 (second series), stronger effect = lower value 0.957 | S. cerevisiae deletion strains, locus YLR342W, strain FKS1, stronger effect = lower value 0.968 | S. cerevisiae deletion strains, locus YLR357W, strain rsc2, stronger effect = lower value 0.994 | S. cerevisiae deletion strains, locus YLR370C, strain arc18, stronger effect = lower value 0.971 | S. cerevisiae deletion strains, locus YLR371W, strain rom2, stronger effect = lower value 1.01 | S. cerevisiae deletion strains, locus YLR384C, strain iki3, stronger effect = lower value 0.988 | S. cerevisiae deletion strains, locus YLR418C, strain cdc73, stronger effect = lower value 1.02 | S. cerevisiae deletion strains, locus YML016C, strain PPZ1, stronger effect = lower value 0.988 | S. cerevisiae deletion strains, locus YML032C, strain rad52, stronger effect = lower value 1.03 | S. cerevisiae deletion strains, locus YML120C, strain ndi1, stronger effect = lower value 0.984 | S. cerevisiae deletion strains, locus YML124C, strain tub3, stronger effect = lower value 0.987 | S. cerevisiae deletion strains, locus YMR058W, strain fet3, stronger effect = lower value 0.984 | S. cerevisiae deletion strains, locus YMR078C, strain ctf18, stronger effect = lower value 0.968 | S. cerevisiae deletion strains, locus YMR125W, strain sto1, stronger effect = lower value 0.953 | S. cerevisiae deletion strains, locus YMR129W, stronger effect = lower value 0.978 | S. cerevisiae deletion strains, locus YMR205C, strain PFK2, stronger effect = lower value 0.987 | S. cerevisiae deletion strains, locus YMR223W, strain ubp8, stronger effect = lower value 1.01 | S. cerevisiae deletion strains, locus YMR231W, strain pep5, stronger effect = lower value 0.966 | S. cerevisiae deletion strains, locus YMR263W, strain SAP30, stronger effect = lower value 1 | S. cerevisiae deletion strains, locus YMR307W, strain GAS1, stronger effect = lower value 1 | S. cerevisiae deletion strains, locus YNL067W, strain RPL9B, stronger effect = lower value 1.02 | S. cerevisiae deletion strains, locus YNL071W, strain lat1, stronger effect = lower value 0.974 | S. cerevisiae deletion strains, locus YNL128W, strain TEP1, stronger effect = lower value 0.983 | S. cerevisiae deletion strains, locus YNL153C, strain GIM3, stronger effect = lower value 1.03 | S. cerevisiae deletion strains, locus YNL183C, strain NPR1, stronger effect = lower value 0.93 | S. cerevisiae deletion strains, locus YNL209W, strain ssb2, stronger effect = lower value 1.01 | S. cerevisiae deletion strains, locus YNL233W, strain BNI4, stronger effect = lower value 1.02 | S. cerevisiae deletion strains, locus YNL248C, strain rpa49, stronger effect = lower value 0.961 | S. cerevisiae deletion strains, locus YNL250W, strain rad50, stronger effect = lower value 0.968 | S. cerevisiae deletion strains, locus YNL271C, strain bni1, stronger effect = lower value 0.976 | S. cerevisiae deletion strains, locus YNL298W, strain CLA4, stronger effect = lower value 0.991 | S. cerevisiae deletion strains, locus YNL307C, strain MCK1, stronger effect = lower value 1 | S. cerevisiae deletion strains, locus YNL322C, strain KRE1 (second series), stronger effect = lower value 0.948 | S. cerevisiae deletion strains, locus YNR049C, strain mso1, stronger effect = lower value 0.967 | S. cerevisiae deletion strains, locus YNR052C, strain pop2, stronger effect = lower value 0.993 | S. cerevisiae deletion strains, locus YOL012C, strain htz1 0.904 | S. cerevisiae deletion strains, locus YOL147C, strain pex11, stronger effect = lower value 0.99 | S. cerevisiae deletion strains, locus YOR001W, strain rrp6, stronger effect = lower value 0.957 | S. cerevisiae deletion strains, locus YOR061W, strain CKA2, stronger effect = lower value 0.996 | S. cerevisiae deletion strains, locus YOR069W, strain VPS5, stronger effect = lower value 0.984 | S. cerevisiae deletion strains, locus YOR070C, strain gyp1, stronger effect = lower value 0.984 | S. cerevisiae deletion strains, locus YOR080W, strain dia2, stronger effect = lower value 0.971 | S. cerevisiae deletion strains, locus YOR083W, strain WHI5, stronger effect = lower value 1.01 | S. cerevisiae deletion strains, locus YOR106W, strain vam3, stronger effect = lower value 0.987 | S. cerevisiae deletion strains, locus YOR136W, strain idh2, stronger effect = lower value 0.975 | S. cerevisiae deletion strains, locus YOR144C, strain elg1, stronger effect = lower value 0.989 | S. cerevisiae deletion strains, locus YOR184W, strain ser1, stronger effect = lower value 0.917 | S. cerevisiae deletion strains, locus YOR231W, strain MKK1, stronger effect = lower value 0.99 | S. cerevisiae deletion strains, locus YOR265W, strain rbl2, stronger effect = lower value 0.961 | S. cerevisiae deletion strains, locus YOR270C, strain vph1, stronger effect = lower value 0.94 | S. cerevisiae deletion strains, locus YOR290C, strain snf2, stronger effect = lower value 0.994 | S. cerevisiae deletion strains, locus YOR316C, strain cot1, stronger effect = lower value 0.99 | S. cerevisiae deletion strains, locus YPL051W, strain arl3, stronger effect = lower value 0.997 | S. cerevisiae deletion strains, locus YPL078C, strain atp4, stronger effect = lower value 0.981 | S. cerevisiae deletion strains, locus YPL106C, strain sse1, stronger effect = lower value 1.02 | S. cerevisiae deletion strains, locus YPL240C, strain hsp82, stronger effect = lower value 0.968 | S. cerevisiae deletion strains, locus YPL256C, strain CLN2, stronger effect = lower value 1 | S. cerevisiae deletion strains, locus YPR119W, strain clb2, stronger effect = lower value 0.994 | S. cerevisiae deletion strains, locus YPR141C, strain kar3, stronger effect = lower value 0.982 | S. cerevisiae deletion strains, locus YPR163C, strain tif3, stronger effect = lower value 0.989 | S. cerevisiae deletion strains, locus YPR167C, strain met16, stronger effect = lower value 0.99 | S. cerevisiae deletion strains, strain wtn01, stronger effect = lower value 0.968 | S. cerevisiae strains, strain wild type, stronger effect = lower value 1.01
